Test system: RARb homodimer (NR concentration 270 nM)
Assay: PBM binding z-score (relative to random genomic background probes); higher = stronger binding; sequences stand for … in GC…GCGATTGACAGCGTAGAATGAAGG
Outline: (§1)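 On custom Agilent 4×180K arrays, double-stranded probes with 34-nt variable regions carried direct-repeat seeds, single-nucleotide variants, half-site ablations or random human genomic background. Ligand-free nuclear receptor dimers were applied for 1 h, and binding was read with antibodies against each partner (one per run). Binding z-scores come from regression-normalized fluorescence, with the random background probes as reference.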

Compared with ACTAGCAGGCCAAGTTTGGGTCAATCAAACAAAG, GCAGACAGGTGAAACGCAAGTAACTCAGGGTGGC is lower in PBM binding z-score: 2.11 for the first, -0.222 for the second.

First: GATACAGGGTCAGCTAGAGGACAGAGTATGGAAA
Second: CCAGACAGGTGACAGGTAACTCAGTCTGGTACGC
The PBM binding z-score of the first is higher: 3.71 for the first, 0.331 for the second.

First: GCGACAGGGGCATCAGCAGGTTACCATAACTTAA
Second: CCAACTAGGTCAGAACAGGACAGTGAAGGATGAT
The PBM binding z-score of the first is lower: 1.23 for the first, 2.43 for the second.

Going from TTACCAAGGTGAGCTCAGGTCGTTGATCCAACTC to TCTCGGAGGACACGAAGGACAGAGCTTTCCAGAG, the PBM binding z-score falls from 1.03 to 0.867.

First: TCGAGTAGGTTAGGGGCCTTCAGAATGGCGTCGA
Second: TCTAGTTGGGCACGGAGGTCACACACGACGGGTA
The PBM binding z-score of the first is lower: -0.137 for the first, 4.1 for the second.

Going from TTACCAAGGTGAAAGGTCGTCGATGCACGCCTTG to ACAGACAGGTTAGTGAAGGTAACTCAGCTGGACG, the PBM binding z-score falls from 2.78 to 0.435.

Compared with GCTATTAGTTGTAAGGGCAACCGAATGATTCTCG, GGAACGAGGACAAGTTGATAGCAGAGTTTGATGG is lower in PBM binding z-score: 1.47 for the first, 0.51 for the second.

First: AGACTGAGGTTAAGATCAGGGAAACAGAATACAT
Second: CCGACTGGGGCAGAACGGTTACCATACCATCCGG
The PBM binding z-score of the first is higher: 0.774 for the first, 0.0428 for the second.

Going from GCTACTAGTTGAAAGGGCAACCGAATGATTCTCG to TAGCCAAGGTCATGGGCCAGTATACCACGCGAAC, the PBM binding z-score rises from 2.01 to 4.04.

Compared with TTACCAAGGTGAGCTGAGGTCGTTGAACCAACTC, CCGAGTAGGTTATGGGGCATTCCGGCAACGGTGA is lower in PBM binding z-score: 1.77 for the first, 1 for the second.

First: CGTCCAAGGCCAAAGGTCAGTGAAGAGATGACGG
Second: GCCAGTTGGTCAGTAAAAGGTCACACACCGGTCG
The PBM binding z-score of the first is lower: 4.6 for the first, 5.25 for the second.

Compared with TCTCGTAGATCAAGCAGGTTAAGAAAGCCTGAGT, GCTAGTTGGTCAGTAAAAGCTCACACACCGGTCG is higher in PBM binding z-score: -0.357 for the first, 0.375 for the second.

First: TCGAGTAGGTTAGGGGCATACAGAATGGCGTCGA
Second: TCTATTAGTTGACTAGGGCAACCGAAACAGCGGA
The PBM binding z-score of the first is lower: 0.759 for the first, 0.778 for the second.

Compared with CCTATTAGTTGACCATAAGGGCCACCGAAGCTCG, GCATATAGGTAATACAAGGTGAAGGTCCGATTGT is lower in PBM binding z-score: 1.51 for the first, 1.04 for the second.

First: CAGCCTAGCTCAGGGCCAGTATAGGAGGAACGTT
Second: CCTCCGAGGACAGAAGGTCAGAGCTGTCCGCTTT
The PBM binding z-score of the first is lower: -0.467 for the first, 3.67 for the second.

Going from TCATATAGGTAAAAGGTGAAATTCGGTGTGGTAA to AGTCAAAGTTCAGGACGAAGTAACGTAAAGCACG, the PBM binding z-score rises from 1.8 to 2.72.

Going from CGAACTAGGTCATCCATGACAGTGAATACATTGA to TCTTGTAGATCAATAGAGGTTGAGAAAGTGCGCT, the PBM binding z-score falls from 2.92 to -0.259.

Going from CGAACTCGGTCATCCAGGACAGTGAATACATTGA to GCTAGTTGGTCAGTAAAAGGTCAGACACCGGTCG, the PBM binding z-score rises from 1.59 to 4.8.

Going from TCTTGTAGATAAGCAGGTTAAGAAAGCTGGCCAA to TCTATTAGTAGATTAGGGCAACCGAAACAGCGGA, the PBM binding z-score rises from -0.166 to 0.21.

In the case of ACAGACAGGTGATGAAGGGAACTCAGGCTATCAT, the PBM binding z-score is reported as 0.0495.

Test system: RARg:RXRa (NR concentration 270 nM, RXRa partner concentration 90 nM)
Assay: as above
Outline: as §1

Compared with ACTAGCAGGCCAAGTTTGGGTCAATCAAACAAAG, GCAGACAGGTGAAACGCAAGTAACTCAGGGTGGC is lower in PBM binding z-score: 2.43 for the first, 0.227 for the second.

First: GATACAGGGTCAGCTAGAGGACAGAGTATGGAAA
Second: CCAGACAGGTGACAGGTAACTCAGTCTGGTACGC
The PBM binding z-score of the first is higher: 6.86 for the first, 0.209 for the second.

Compared with GCGACAGGGGCATCAGCAGGTTACCATAACTTAA, CCAACTAGGTCAGAACAGGACAGTGAAGGATGAT is higher in PBM binding z-score: 1.9 for the first, 2.41 for the second.

Going from TTACCAAGGTGAGCTCAGGTCGTTGATCCAACTC to TCTCGGAGGACACGAAGGACAGAGCTTTCCAGAG, the PBM binding z-score rises from 0.577 to 0.776.

Compared with TCGAGTAGGTTAGGGGCCTTCAGAATGGCGTCGA, TCTAGTTGGGCACGGAGGTCACACACGACGGGTA is higher in PBM binding z-score: -0.483 for the first, 4.07 for the second.

Compared with TTACCAAGGTGAAAGGTCGTCGATGCACGCCTTG, ACAGACAGGTTAGTGAAGGTAACTCAGCTGGACG is lower in PBM binding z-score: 4.43 for the first, 0.363 for the second.

Compared with GCTATTAGTTGTAAGGGCAACCGAATGATTCTCG, GGAACGAGGACAAGTTGATAGCAGAGTTTGATGG is higher in PBM binding z-score: 0.411 for the first, 0.796 for the second.

Going from AGACTGAGGTTAAGATCAGGGAAACAGAATACAT to CCGACTGGGGCAGAACGGTTACCATACCATCCGG, the PBM binding z-score falls from 2.09 to -0.0938.

First: GCTACTAGTTGAAAGGGCAACCGAATGATTCTCG
Second: TAGCCAAGGTCATGGGCCAGTATACCACGCGAAC
The PBM binding z-score of the first is lower: 1.33 for the first, 6.18 for the second.

Compared with TTACCAAGGTGAGCTGAGGTCGTTGAACCAACTC, CCGAGTAGGTTATGGGGCATTCCGGCAACGGTGA is lower in PBM binding z-score: 1.21 for the first, 0.266 for the second.

Compared with CGTCCAAGGCCAAAGGTCAGTGAAGAGATGACGG, GCCAGTTGGTCAGTAAAAGGTCACACACCGGTCG is lower in PBM binding z-score: 5.87 for the first, 5.38 for the second.

First: TCTCGTAGATCAAGCAGGTTAAGAAAGCCTGAGT
Second: GCTAGTTGGTCAGTAAAAGCTCACACACCGGTCG
The PBM binding z-score of the first is lower: -0.372 for the first, -0.0691 for the second.

First: TCGAGTAGGTTAGGGGCATACAGAATGGCGTCGA
Second: TCTATTAGTTGACTAGGGCAACCGAAACAGCGGA
The PBM binding z-score of the first is lower: 0.546 for the first, 0.736 for the second.

Compared with CCTATTAGTTGACCATAAGGGCCACCGAAGCTCG, GCATATAGGTAATACAAGGTGAAGGTCCGATTGT is higher in PBM binding z-score: 0.432 for the first, 0.61 for the second.

Going from CAGCCTAGCTCAGGGCCAGTATAGGAGGAACGTT to CCTCCGAGGACAGAAGGTCAGAGCTGTCCGCTTT, the PBM binding z-score rises from -0.693 to 3.52.

Going from TCATATAGGTAAAAGGTGAAATTCGGTGTGGTAA to AGTCAAAGTTCAGGACGAAGTAACGTAAAGCACG, the PBM binding z-score rises from 1.8 to 3.82.

First: CGAACTAGGTCATCCATGACAGTGAATACATTGA
Second: TCTTGTAGATCAATAGAGGTTGAGAAAGTGCGCT
The PBM binding z-score of the first is higher: 4 for the first, 0.00331 for the second.

Compared with CGAACTCGGTCATCCAGGACAGTGAATACATTGA, GCTAGTTGGTCAGTAAAAGGTCAGACACCGGTCG is higher in PBM binding z-score: 2.22 for the first, 4.68 for the second.

Compared with TCTTGTAGATAAGCAGGTTAAGAAAGCTGGCCAA, TCTATTAGTAGATTAGGGCAACCGAAACAGCGGA is higher in PBM binding z-score: -0.153 for the first, 0.245 for the second.

ACAGACAGGTGATGAAGGGAACTCAGGCTATCAT gave a PBM binding z-score of 0.231.
